Columns and labels:
Assay in all cases: PBM binding z-score (relative to random genomic background probes); higher = stronger binding; sequences stand for … in GC…GCGATTGACAGCGTAGAATGAAGG
[1] = tested on: FXR:RXRa (NR concentration 270 nM, RXRa partner concentration 90 nM)
Summary of the method: (§1)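 Regression normalization was applied to scanned fluorescence from custom Agilent 4×180K protein-binding microarrays. Before scanning, arrays were incubated 1 h with ligand-free nuclear receptor dimers, and binding was detected with antibodies against each partner (one per run). Binding z-scores use the random background probes as reference.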

[2] = tested on: LXRa:RXRa (NR concentration 270 nM, RXRa partner concentration 90 nM)
Summary of the method: as §1

[3] = tested on: LXRa homodimer (NR concentration 270 nM)
Summary of the method: as §1

[4] = tested on: LXRb:RXRa (NR concentration 270 nM, RXRa partner concentration 90 nM)
Summary of the method: as §1

[5] = tested on: LXRb homodimer (NR concentration 270 nM)
Summary of the method: as §1

[6] = tested on: PPARa:RXRa (NR concentration 270 nM, RXRa partner concentration 90 nM)
Summary of the method: as §1

[7] = tested on: PPARg:RXRa (NR concentration 180 nM, RXRa partner concentration 90 nM)
Summary of the method: as §1

[8] = tested on: PPARg:RXRa 270nM:90nM, anti-RXR (NR concentration 270 nM, RXRa partner concentration 90 nM)
Summary of the method: as §1

[9] = tested on: PPARg:RXRa 30nM:10nM, anti-RXR (NR concentration 30 nM, RXRa partner concentration 10 nM)
Summary of the method: as §1

[10] = tested on: PPARg:RXRa 90nM:30nM, anti-RXR (NR concentration 90 nM, RXRa partner concentration 30 nM)
Summary of the method: as §1

[11] = tested on: PPARg:RXRa DBDmut IVT, anti-RXR (DBD mutation: RXRa K156A/R161A, NR concentration 270 nM, RXRa partner concentration 90 nM)
Summary of the method: as §1

[12] = tested on: PPARg:RXRa IVT, anti-PPARg (NR concentration 270 nM, RXRa partner concentration 90 nM)
Summary of the method: as §1

[13] = tested on: PPARg DBDmut:RXRa IVT, anti-PPARg (DBD mutation: PPARg1 K132A/R137A, NR concentration 270 nM, RXRa partner concentration 90 nM)
Summary of the method: as §1

[14] = tested on: PPARg DBDmut IVT, anti-PPARg (DBD mutation: PPARg1 K132A/R137A, NR concentration 270 nM)
Summary of the method: as §1

[15] = tested on: PPARg homodimer (NR concentration 180 nM)
Summary of the method: as §1

[16] = tested on: PXR:RXRa (NR concentration 270 nM, RXRa partner concentration 90 nM)
Summary of the method: as §1

[17] = tested on: PXR homodimer (NR concentration 270 nM)
Summary of the method: as §1

[18] = tested on: RARa:RXR (NR concentration 270 nM, RXRa partner concentration 90 nM)
Summary of the method: as §1

[19] = tested on: RARa homodimer (NR concentration 270 nM)
Summary of the method: as §1

[20] = tested on: RARb:RXRa (NR concentration 270 nM, RXRa partner concentration 90 nM)
Summary of the method: as §1

Row | Sequence | PBM binding z-score [1] | PBM binding z-score [2] | PBM binding z-score [3] | PBM binding z-score [4] | PBM binding z-score [5] | PBM binding z-score [6] | PBM binding z-score [7] | PBM binding z-score [8] | PBM binding z-score [9] | PBM binding z-score [10] | PBM binding z-score [11] | PBM binding z-score [12] | PBM binding z-score [13] | PBM binding z-score [14] | PBM binding z-score [15] | PBM binding z-score [16] | PBM binding z-score [17] | PBM binding z-score [18] | PBM binding z-score [19] | PBM binding z-score [20]
1 | CTCGAAAGGTCGTGCTCACGTGAGTATACCAAAC | 5.21 | 3.95 | 0.0228 | 3.69 | 0.397 | 5.07 | 2.9 | 3.42 | 0.773 | 2.12 | 0.85 | 1.55 | 0.551 | 0.796 | 1.35 | 2.86 | -0.121 | 3.31 | -0.039 | 3.92
2 | TCATATAGGTAAAGGTGAAAGGCGAACGATATGA | 0.813 | 1.12 | -0.0796 | 1.17 | 0.0383 | 3.4 | 4.29 | 4.99 | 4.35 | 4.93 | 4.32 | 4.06 | 1.46 | 1.05 | 1.25 | 0.986 | 0.264 | 1.81 | 0.996 | 1.99
3 | CTCCAAAGGTCGTGCTCAGGTGAGTATACCAAAC | 5.95 | 4.42 | 0.227 | 3.67 | 0.361 | 5.08 | 3.62 | 4.58 | 1.3 | 3.35 | 0.883 | 1.49 | -0.0777 | -0.509 | 2.56 | 3.53 | 0.561 | 4.78 | 0.196 | 4.08
4 | TGAATGAGGTTATGAGATCAGGGAACGTTGCAAA | 1.67 | 1.4 | -0.558 | 0.95 | -0.381 | 3.11 | 1.64 | 1.96 | 0.899 | 1.31 | 1.33 | 2.1 | 0.285 | -0.0697 | 0.328 | 0.684 | 0.16 | 1.57 | -0.0238 | 1.39
5 | ATATGTAGGTTAAGGCTCATTCAGGTTGGTTCGC | 0.549 | 0.861 | 0.334 | 0.683 | 0.0062 | 3.43 | 5.54 | 5.46 | 2.91 | 5.15 | 7.51 | 7.12 | 5.15 | 3.53 | 2.08 | 0.38 | 0.413 | 0.411 | 0.882 | 1.02
6 | TCTAGTTGGTCACGGAGGTCAGACACGACGGGTA | 2.17 | 2.33 | 1.51 | 2.23 | 0.127 | 2.88 | 2.45 | 2.97 | 3.26 | 3.11 | 2.48 | 3.14 | 0.816 | 0.0631 | 2.07 | 2.96 | 0.703 | 2.79 | 0.955 | 3.26
7 | GCAACGAGGGCAAGTTGATAGCAGAGTTTGATGG | 0.996 | 0.513 | -0.434 | 0.332 | -0.572 | 1.49 | 0.841 | 1 | 0.0166 | 0.481 | 2.75 | 1.85 | -0.194 | -0.32 | 0.288 | 0.924 | 0.464 | 0.816 | -0.0307 | 2.8
8 | ATCGAAAGTTCGTGAGGTGAGTATACAGAAAGGC | 1.21 | 1.26 | 0.0798 | 0.398 | -0.197 | 1.88 | 0.759 | 0.561 | 0.146 | 0.655 | -1.13 | 0.316 | 0.654 | 0.402 | 0.342 | 1.08 | 0.69 | 1.39 | 0.453 | 2.17

Source: the supplement of paper PMC6555819
